# MsrA act: activates bovine MsrA enzyme. purified bovine MsrA, absorbance read-out. 360,000 tested, 0.3% active. activation, % at 10.6 µM. AID 602163; in the data active = activation above about 7.5%;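 also: 0% = vehicle and 100% = reference activator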
# Pemphigus Ab inh: inhibitors of pemphigus antibody binding to human desmoglein-3 | P32926 | DSG3-coupled beads, scFv-anti-DSG3-GFP binding, flow cytometry; active compounds read low | binding (percent of control), % at 10 µM | 310,000 tested, 0.48% active;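 active = binding more than 3 SD below its plate's average and above zero; inconclusive = below that plate limit but binding exactly zero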;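 also: hits lower antibody fragment binding to DSG3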
# MsrA inhibitor: bovine MsrA inhibition; purified bovine MsrA, absorbance read-out; inhibition, % at 15.5 µM; 360,000 tested, 0.75% active; in the data active = inhibition above about 4.5%;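 also: 0% = vehicle wells with enzyme and 100% = reference inhibitor wells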
# rCAG RNA binder: r(CAG) repeat RNA binding; inhibition, % at 3 µM; 370,000 tested, 1.3% active; TO-PRO-1 dye displacement fluorescence;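 active = inhibition above the plate cutoff, the mean of all test compounds on that plate plus 3 SD, cut at about 35% in these data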;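 also: 0% = DMSO alone and 100% = 100 µM mitoxantrone as full dye displacement; higher means more dye released from RNA so lower well fluorescence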
# NadD inh: NadD (S. aureus) enzyme inhibition. purified NadD enzyme, colorimetric absorbance read-out. inhibition, % at 20 µM. 360,000 tested, 0.78% active. AID 602399; in the data active = inhibition above about 26%
# DAGLB inhibitor: diacylglycerol lipase beta (human) inhibition. Q8NCG7. HEK293T DAGLB membrane lysate, EnzChek fluorogenic substrate. inhibition, % at 5.17 µM. 340,000 tested, 0.059% active. AID 504411; in the data active = inhibition above about 34%;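 also: 0% = enzyme with vehicle and 100% = wells lacking enzyme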
# * = called active by the depositor; u = inconclusive; x = not tested or not shown. Only some compounds are listed: those with a hit (about 3.2% of all), similar ones and a draw of the others.
SMILES,MsrA act,Pemphigus Ab inh,MsrA inhibitor,rCAG RNA binder,NadD inh,DAGLB inhibitor
CNC(=O)CN(C)S(=O)(=O)c1ccc(F)cc1,0,79*,0,-1,-8,1
CCOC(=O)c1sc(=NC(=O)c2ccccc2Br)n(C)c1C,-14,68*,-1,-3,-6,-2
CCC(=O)N(c1ccccc1)C1CCN(C(=O)C(Cc2ccccc2)NC(C)=O)CC1 (stereo not drawn),x,x,x,-1,x,x
CCCCNC(=O)COC(=O)c1c2c(nc3ccccc13)/C(=C/c1cccs1)CC2,-4,96,1,19,19,-7
Cc1nn(-c2ccccc2)c(C)c1C=NNC(=O)CSc1nc2ccccc2n1C,x,x,x,1,x,x
O=C1N(Cc2ccccc2)c2ccccc2C12CCCc1sc(CCc3ccccc3)nc12 (stereo not drawn),x,x,x,3,x,x
O=C(Nc1nc(-c2cccnc2)cs1)c1ccc([N+](=O)[O-])cc1,-1,29*,1,8,10,5
Cc1c([N+](=O)[O-])cc(C(=O)Nc2ccc(NC(=O)c3ccco3)cc2)cc1[N+](=O)[O-],-2,96*,1,4,-1,1
O=C(N/N=C/c1cccc(O)c1)c1ccc(COc2ccccc2Br)cc1,0,128,1,12,9,-8
COc1ccc2c(c1)c(=O)oc1cc(OCC(=O)NCC3CCC(C(=O)O)CC3)ccc12 (stereo not drawn),-13,-19*,1,2,0,-1
O=C(O)c1ccc(-c2ccc(/C=N/Nc3ccc([N+](=O)[O-])cc3)o2)cc1,-10,6.2*,1,25,2,-8
Cc1c2ccccc2nc2ccccc12,-4,x,-2,6,1,10
O=S(=O)(Nc1nc2ccccc2s1)c1ccc(Cl)s1,-1,117,-1,44*,-1,12
Cc1c(C(=O)O)cccc1-n1c(C)cc(/C=N/NC(=O)c2cc3ccccc3o2)c1C,-6,99,4.6*,17,15,1
CCn1c(SCC(=O)N2c3ccccc3CC2C)nnc1-c1ccco1 (stereo not drawn),-11,x,0,-6,3,0
COC(=O)c1ccc(CNC(=O)COC(=O)/C=C/c2cc(OC)c(OC)c(OC)c2)cc1,-3,61*,1,-2,8,0
Cc1ccc(C(=O)Nc2nnc(CC(=O)N/N=C/c3ccc(O)c(O)c3)s2)cc1,-2,86,1,16,37*,5
CC(=O)Nc1cc(-c2cccc(C(=O)NCCO)c2)cn2c(-c3cccc(C(F)(F)F)c3)cnc12,2,x,0,6,-1,x
CCOC(=O)c1cc(-c2ccc(/C=N\n3cnnc3)o2)ccc1Cl,-6,107,5.6*,1,-4,1
COc1ccc(-n2nnnc2C(c2cccs2)N2CCN(C/C=C/c3ccccc3)CC2)cc1 (stereo not drawn),-1,x,1,6,4,x
O=C(Nc1cc(Cl)ccc1Oc1ccccc1)c1cnccn1,-1,66*,0,1,5,-3
CCOC(=O)c1csc(NC(=O)C2CCCN(S(=O)(=O)c3ccccc3)C2)n1 (stereo not drawn),x,x,x,3,x,x
COc1ccc2c(c1)CN1CN(Cc3ccccc3)S(=O)(=O)CC21 (stereo not drawn),x,x,x,7,x,x
COC(=O)[C@H]1C[C@@]2(N3CCCCC3)c3ccccc3N[C@H]2N1S(=O)(=O)c1ccc([N+](=O)[O-])cc1,x,x,x,7,x,x
CCn1c(C)nc2cc(C(=O)N/N=C/c3ccc(O)c(O)c3O)ccc21,-12,2.7*,4,32,14,-1
SMILES,MsrA act,Pemphigus Ab inh,MsrA inhibitor,rCAG RNA binder,NadD inh,DAGLB inhibitor
Cc1nnc(N/N=C/c2c(Cl)cccc2Cl)n1N,6,285,0,0,-3,-2
COc1ccc(-c2cc(C(=O)NCCc3ccccc3)no2)cc1OC,-1,75*,1,2,-8,-2
Cc1nccn1S(=O)(=O)c1ccc(Br)cc1Br,0,104,5.5*,3,7,2
O=[N+]([O-])c1cccc(/C=C/c2ccc3cccc(O)c3n2)c1,-4,94,1,11,9,1
CCCc1cc(=O)n2[nH]c(C)cc2n1,1,83*,-1,-1,-1,1
COc1cc(C(=O)N2CCN(S(=O)(=O)c3cccc(F)c3)CC2)ccc1OCC(=O)N1CCOCC1,-15,87*,0,-2,4,-8
COc1ccc(C#CCN(Cc2ccc(OC)cc2OC)C(N)=NC(=O)CCc2ccccc2)cc1,x,x,x,7,x,x
COc1ccc(-c2cc(-c3ccccc3)nc(SCC(=O)Nc3ncc(C)s3)c2C#N)cc1,-4,82,0,12,34*,-2
